In PubChem BioAssay (NCATS):
Records with an inconclusive call do not appear. Where a call stands in place of a potency, no number is given. Values without a mark were called inactive. The source made the active and inactive calls. Calls come from the whole dose curve; as a rule, active = well fitted curve in the direction sought with a large enough effect; inconclusive = small, poorly fitted or top-dose-only effect, or another doubt; inactive = no such curve, though single readings can be large; an effect the other way counts as inactive or inconclusive.

How the values were obtained:
[1] = target: Aldehyde dehydrogenase, mitochondrial (Homo sapiens) (UniProt P05091); assay: qHTS for Inhibitors of the Aldehyde Dehydrogenase Family (ALDH2) Primary screen (AID 2061308); conditions: ALDH2 enzyme inhibition qHTS, 1536-well; series mostly up to 56 µM; note: nearly all actives have a fitted effect of over 55% in size; note: potency is the fitted concentration of half-maximal effect
[2] = target: Retinaldehyde dehydrogenase 3 (Homo sapiens) (UniProt P47895); assay: qHTS for Inhibitors of the Aldehyde Dehydrogenase Family (ALDH1A3) Validation screen (AID 2061312); conditions: ALDH1A3 enzyme inhibition qHTS validation, fluorescence; series mostly up to 84.7 µM; note: nearly all actives have a fitted effect of over 45% in size; note: potency is the fitted concentration of half-maximal effect
[3] = target: Retinaldehyde dehydrogenase 3 (Homo sapiens) (UniProt P47895); assay: qHTS for Inhibitors of the Aldehyde Dehydrogenase Family (ALDH1A3) Primary screen (AID 2061315); conditions: ALDH inhibition qHTS; series mostly up to 56 µM
[4] = target: Retinaldehyde dehydrogenase 3 (Homo sapiens) (UniProt P47895); assay: qHTS for Inhibitors of the Aldehyde Dehydrogenase Family (ALDH1A3) Confirmatory screens (AID 2061311); conditions: ALDH inhibition qHTS; series mostly up to 46 µM; note: nearly all actives have a fitted effect of over 60% in size; note: potency is the fitted concentration of half-maximal effect
[5] = target: Aldehyde dehydrogenase 1A1 (Homo sapiens) (UniProt P00352); assay: qHTS for Inhibitors of the Aldehyde Dehydrogenase Family (ALDH1A1) Confirmatory screens (AID 2061316); conditions: ALDH inhibition qHTS; series mostly up to 47.3 µM; note: potency is the fitted concentration of half-maximal effect; nearly all actives have a fitted effect of over 65% in size

Compound | Potency [1] | Potency [2] | Potency [3] | Potency [4] | Potency [5]
CN(C)Cc1ccc(-c2cnn3c(-c4cccc(NC(=O)c5cccc(C(F)(F)F)c5)c4)ccnc23)cc1 | inactive | inactive | inactive |  | 
C[C@@H]1C[C@H]2[C@@H]3C[C@H](F)C4=CC(=O)C=C[C@]4(C)[C@@]3(F)[C@@H](O)C[C@]2(C)[C@@]1(O)C(=O)CO | inactive | inactive | inactive |  | 
C=CC(=O)Nc1cccc(CN2C(=O)N(c3c(Cl)c(OC)cc(OC)c3Cl)Cc3cnc(NCCCCN(CC)CC)nc32)c1 | inactive | inactive | inactive |  | 
C=C[C@H]1CN2CC[C@H]1C[C@H]2[C@H](O)c1ccnc2ccc(OC)cc12 | inactive | inactive | inactive |  | 
NC(=O)C1CCN(c2nc(-c3ccccc3-c3ccccc3)cs2)CC1 | inactive |  |  | 2.83 µM (active) | 3.18 µM (active)
Cc1cnc(-c2ccccc2N(C)C)nc1NCc1ccc(-c2cccnc2)cc1 | inactive |  | inactive | 3.55 µM (active) | 14.2 µM (active)
CC(=O)OCC(=O)[C@@]1(O)[C@H](C)C[C@H]2[C@@H]3CCC4=CC(=O)C=C[C@]4(C)[C@@]3(F)[C@@H](O)C[C@@]21C | inactive | inactive | inactive |  | 
CC(C)c1nc(CN(C)C(=O)N[C@H](C(=O)N[C@@H](Cc2ccccc2)C[C@H](O)[C@H](Cc2ccccc2)NC(=O)OCc2cncs2)C(C)C)cs1 | inactive | inactive | inactive |  | 
N#Cc1ccc2[nH]c(O)c(-c3ccc(CN4CCOCC4)cn3)c2c1 | inactive | 10 µM (active) |  |  | 
Cc1nc(Nc2cnn(C3CCNCC3)c2)nc2c1N(C)C(=O)c1cc3ccccc3cc1N2C | inactive | inactive | inactive |  | 
Cc1ccnc(NC(=S)N2CCN(c3ccc4ccccc4n3)CC2)c1 | 2.82 µM (active) |  |  | 11.3 µM (active) | 3.18 µM (active)
COc1ccc(NC(=O)Nc2ccc(-c3nc4ccccc4[nH]3)cc2)cc1OC | inactive |  | inactive | inactive | 
Cc1ccc(C(=O)N(CCCN)C(c2oc3cc(Cl)ccc3c(=O)c2Cc2ccccc2)C(C)C)cc1 (centres undefined) | inactive | inactive | inactive |  | 
COc1cc2nc(N3CCC(N4CCCCC4)CC3)nc(NC3CCCCCC3)c2cc1OC | inactive | inactive | inactive |  | 
CN(C)c1nc(NC2CCC(NC(=O)c3ccc(F)c(F)c3)CC2)nc2ccccc12 (centres undefined) | inactive | inactive | inactive |  | 
CCOC(=O)Nc1nc2ccccc2[nH]1 | inactive | inactive | inactive |  | 
CNC(=O)c1ccccc1Nc1nc(Nc2ccc3c(c2OC)CCCC(N2CCN(CCO)CC2)C3)ncc1Cl (centres undefined) | inactive | inactive | inactive |  | 

Compound | Potency [1] | Potency [2] | Potency [3] | Potency [4] | Potency [5]
CN(C)CCN(Cc1ccccc1)C(=O)c1cc(-c2ccc(F)cc2)n2nc(C(C)(C)C)cc2n1 | inactive | inactive | inactive |  | 
CC(=O)OC1C(=O)C2(C)C(O)CC3OCC3(OC(C)=O)C2C(OC(=O)c2ccccc2)C2(O)CC(OC(=O)C(O)C(NC(=O)c3ccccc3)c3ccccc3)C(C)=C1C2(C)C (centres undefined) | inactive | inactive | inactive |  | 
Cc1cc(C)c(Nc2ccnc(Nc3ccc(C#N)cc3)n2)c(C)c1 | inactive | inactive | inactive |  | 
C=CS(=O)(=O)NC1CCN(C(=O)CNc2cc(I)c(Cl)cc2OC)CC1 | inactive | inactive | inactive |  | 
COc1ccc(C2=N[C@@H](c3ccc(Cl)cc3)[C@@H](c3ccc(Cl)cc3)N2C(=O)N2CCNC(=O)C2)c(OC(C)C)c1 | inactive | inactive | inactive |  | 
CCC(C)CNCC(=O)N1CCc2sccc2C1COc1cccc(C)c1 (centres undefined) | inactive | inactive | inactive |  | 
Cc1ccc(C(=O)N(CCCN)C(c2nc3cc(Cl)ccc3c(=O)n2Cc2ccccc2)C(C)C)cc1 (centres undefined) | inactive | inactive | inactive |  | 
O=C(c1ccc(Cl)c([N+](=O)[O-])c1)N1CCN(c2ccccc2F)CC1 | inactive | inactive | inactive |  | 
COc1ccc(C2=NC(c3ccc(Cl)cc3)C(c3ccc(Cl)cc3)N2C(=O)N2CCNC(=O)C2)c(OC(C)C)c1 (centres undefined) | inactive | inactive | inactive |  | 
CCc1ccccc1OC[C@@H](O)CN[C@H]1CCCc2ccccc21 | inactive | inactive | inactive |  | 
O=C(NCc1nc2ccccc2c(=O)n1-c1ccc(F)cc1)Nc1ccc(Cl)c(C(F)(F)F)c1 | inactive | inactive | inactive |  | 
CCC[C@H]1C[C@H](C(=O)N[C@@H]([C@@H]2O[C@@H](SC)[C@@H](O)[C@@H](O)[C@@H]2O)[C@H](C)Cl)N(C)C1 | inactive | inactive | inactive |  | 
CCCc1[nH]nc2c1C(c1cc(Cl)cc(Cl)c1O)C(C#N)=C(N)O2 (centres undefined) | inactive | inactive | inactive |  | 
C[C@@H](NC(=O)C(=O)c1c[nH]c2ccc([N+](=O)[O-])cc12)c1ccccc1 | inactive | inactive | inactive |  | 
CC(=O)N1c2ccc(-c3ccc(C(=O)O)cc3)cc2C(Nc2ccc(Cl)cc2)CC1C (centres undefined) | inactive | inactive | inactive |  | 
OC(CNCCc1c[nH]c2ccccc12)Cn1c2ccccc2c2ccccc21 (centres undefined) | inactive | inactive | inactive |  | 
